Compounds with a hit are over-represented: about 2.8% of the library has one in this group of screens.
SIRT5 inh: inhibitors of human sirtuin-5 desuccinylase | AID 652115 | 330,000 tested, 1.1% active | inhibition, % at 15 µM | Purified SirT5, succinyl-peptide AMC, trypsin-coupled fluorescence | Q9NXA8; in the data active = inhibition above about 15%
FGF22 binding: binders of recombinant human FGF22 by thermal shift; SYPRO orange fluorescence; percent of sucrose octasulfate shift, DMSO zero; AID 651658; Q9HCT0; activity (Tm shift, normalised), % at 9.99 µM; 340,000 tested, 1.5% active;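 active = mean Tm shift, scaled 0 neutral to 100 positive control, at about 1.3% or above, every replicate too, limit read from the data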
PvdQ inh: blocks Pseudomonas aeruginosa PvdQ acylase activity. purified PvdQ acylase, fluorescence plate reader. inhibition, % at 10 µM. 340,000 tested, 0.063% active. AID 488965; in the data active = inhibition above about 30%, passing the limit was not always enough
CDK5 p35 inh: inhibitors of human CDK5/p35 kinase | Q00535+Q15078 | 330,000 tested, 0.01% active | Recombinant CDK5/p35, ADP-Glo luminescence, 60 min | inhibition, % at 10 µM;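 active = highest replicate inhibition of at least 50% and at least 75% of replicates reaching 50%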
Target sequence (Q00535 whole entry, looked up): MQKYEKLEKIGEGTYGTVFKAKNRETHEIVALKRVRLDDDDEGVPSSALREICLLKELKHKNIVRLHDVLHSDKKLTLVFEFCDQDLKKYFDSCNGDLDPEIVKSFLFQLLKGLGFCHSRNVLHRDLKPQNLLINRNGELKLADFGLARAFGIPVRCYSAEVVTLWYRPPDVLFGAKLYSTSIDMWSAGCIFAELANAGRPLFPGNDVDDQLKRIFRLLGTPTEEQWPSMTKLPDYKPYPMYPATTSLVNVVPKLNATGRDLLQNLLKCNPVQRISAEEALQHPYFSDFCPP
Target sequence (Q15078 whole entry, looked up): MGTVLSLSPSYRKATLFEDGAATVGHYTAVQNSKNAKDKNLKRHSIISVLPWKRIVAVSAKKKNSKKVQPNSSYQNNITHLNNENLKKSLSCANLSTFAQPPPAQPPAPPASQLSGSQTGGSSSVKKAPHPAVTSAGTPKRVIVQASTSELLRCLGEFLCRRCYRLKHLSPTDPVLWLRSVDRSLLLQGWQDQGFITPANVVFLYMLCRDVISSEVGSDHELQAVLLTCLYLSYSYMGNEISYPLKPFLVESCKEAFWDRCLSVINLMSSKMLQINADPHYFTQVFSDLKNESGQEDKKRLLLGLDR
dFosB activator: enhances mouse delta FosB homodimer DNA binding; activation, % at 25 µM; purified delta FosB, TAMRA-CDK5 oligo fluorescence polarization; percent of positive-control signal above neutral wells; 340,000 tested, 0.99% active;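 active = mean activation above about 17%, with every replicate also reaching it, limit read from the data, passing the limit was not always enough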
PglD DTNB: PglD (C. jejuni) enzyme inhibition. purified PglD enzyme, DTNB colorimetric CoA detection. inhibition, % at 12.5 µM. 360,000 tested, 0.098% active; in the data active = inhibition above about 16%, passing the limit was not always enough
Hits are given with their value; i = inactive; nt = not tested or not shown.

SMILES	SIRT5 inh	FGF22 binding	PvdQ inh	CDK5 p35 inh	dFosB activator	PglD DTNB
C=CCSc1ncc(C(=O)OCC)c(N)n1	i	43	i	i	i	nt
COc1ccccc1NC(=S)NN1CCN(C)CC1	i	i	i	i	i	nt
Cc1cn2c(N)c(C=C3C=C(Cl)C(=O)C(Cl)=C3)c(=O)nc2s1	20	i	i	i	i	nt
Cc1noc(C)c1S(=O)(=O)Nc1ccc2c(c1)C(=O)N([C@H](C)CO)C[C@H](C)[C@H](CN(C)C(=O)Nc1ccc(F)cc1)OCCCC[C@@H](C)O2	i	i	nt	nt	nt	i
COc1ccc(S(=O)(=O)N2CCOCC2)cc1NC(=O)[C@@H]1CCCN1C(=O)c1cccs1	i	43	i	i	i	nt
O=C(CSC1=NS(=O)(=O)c2cc(F)ccc2N1)Nc1ccc(F)cc1	i	1.7	i	i	i	i
C[C@H]1CN([C@@H](C)CO)S(=O)(=O)c2ccc(/C=C/c3ccccc3)cc2O[C@@H]1CN(C)C(=O)C1CC1	i	i	nt	nt	nt	i
CC[n+]1c(C=C2C=C(C)OC(C)=C2)sc2ccccc21	19	i	i	i	i	nt
COc1ccc(NC(=O)N(C)C[C@H]2Oc3ccc(NC(=O)CCCCCC(=O)Nc4ccccc4N)cc3CC(=O)N([C@@H](C)CO)C[C@H]2C)cc1	nt	i	nt	nt	nt	i
COc1ccc(C#Cc2ccc([C@H]3[C@H](CO)N4C(=O)CN(C(=O)c5cccnc5)C[C@@H]34)cc2)cc1	37	nt	nt	nt	nt	nt
COc1ccccc1N(C(=O)c1snc(C(N)=O)c1N)C(C(=O)NCc1ccccc1)c1ccc(O)cc1 (stereo not drawn)	nt	i	i	i	i	i
O=C(Cc1cccs1)N=Nc1c(O)[nH]c2ccc(Br)cc12	i	i	i	i	i	i
CSc1ccc(C(=O)C2CCCN(C(=O)c3ccc4c(c3)OCO4)C2)cc1 (stereo not drawn)	16.3	i	i	i	i	i
O=C(CCC(=O)Nc1ccc(F)cc1)N/N=C/c1ccccc1	i	i	i	i	18	i
Cn1cccc1C(=O)C(=O)Nc1ccccc1C(F)(F)F	i	43	i	i	i	nt
CCC(C(=O)NCCCN1CC(C)CC(C)C1)n1nc(C)c2sc3ccccc3c2c1=O (stereo not drawn)	31.5	i	i	i	i	i
CCOC(=O)c1sc2nc(C)n(N)c(=O)c2c1C	i	i	i	i	i	nt
Cc1ccc(-c2ccc([C@H]3[C@@H](CO)N4CCCCN(S(=O)(=O)c5cccc(C)c5)C[C@@H]34)cc2)cc1	i	i	nt	nt	nt	i
O=C(NC(=S)N1CCN(c2nc(-c3ccccc3)cs2)CC1)c1cncc(Br)c1	i	43	i	i	i	i
Cc1ccc(-c2ccc([C@@H]3[C@H]4CN(S(=O)(=O)c5cccc(C)c5)CCCCN4[C@H]3CO)cc2)cc1	18	i	nt	nt	nt	i
Cc1ccc(S(=O)(=O)N(C)C)cc1NC(=O)COC(=O)c1n[nH]c(=O)c2ccccc12	i	i	i	i	i	nt
CNC(=S)NCCc1ccc(OC)cc1	i	43	i	i	i	nt
CCN(CC)C(=O)CSc1nc2c(c(-c3cccnc3)c1C#N)CCCC2	i	43	i	i	i	nt
O=C(/C=C/c1ccccc1[N+](=O)[O-])N1CCCCC1	i	43.1	i	i	i	nt
O=C(O)Cc1sc(Nc2ccc(Cl)cc2)nc1-c1cccs1	i	1.4	i	i	i	nt
SMILES	SIRT5 inh	FGF22 binding	PvdQ inh	CDK5 p35 inh	dFosB activator	PglD DTNB
N/C(=N\N=C/c1ccc(F)cc1)N/N=C\c1ccc(F)cc1	i	i	i	i	26	i
Nc1nc(SCn2nnc3ccccc3c2=O)n[nH]1	i	43.2	i	i	i	i
C[C@H](CO)N1C[C@H](C)[C@H](CN(C)C)Oc2c(NC(=O)Nc3ccccc3)cccc2C1=O	i	i	nt	nt	nt	i
COc1ccc(NC(=O)Nc2ccc3c(c2)CC(=O)N([C@@H](C)CO)C[C@H](C)[C@H](CN(C)Cc2ccc(Oc4ccccc4)cc2)O3)cc1	i	i	nt	nt	nt	i
CCCNC(=O)/C=C/C(=O)O	i	44	i	i	i	nt
CCS(=O)(=O)N1CC(=O)N2[C@@H](CO)[C@H](c3ccc(-c4ccccc4F)cc3)[C@@H]2C1	i	i	nt	nt	nt	nt
CO[C@H]1CN(C)C(=O)c2ccc(NC(=O)Nc3ccccc3)cc2OC[C@H](C)N(C(C)=O)C[C@H]1C	i	i	nt	nt	nt	i
CCOc1ccc(N2C(=O)/C(=C\c3ccc(O)c(OC)c3)S(=O)(=O)C2c2cccc([N+](=O)[O-])c2)cc1 (stereo not drawn)	i	44	i	i	i	i
COCC(=O)Nc1ccc2c(c1)[C@H]1C[C@@H](CC(=O)NCc3ccc(OC)cc3)O[C@H](CO)[C@H]1O2	i	i	nt	nt	nt	i
CN(C)CCOC(=O)NCC12CC3CC(CC(C3)C1)C2	21.5	i	i	i	i	i
COc1ccc(-c2cnc3c(c2)C(=O)N([C@@H](C)CO)C[C@H](C)[C@@H](CN(C)Cc2ccc(C(=O)O)cc2)O3)cc1	21.0	i	nt	nt	nt	i
CCOc1ccc(N2C(=O)/C(=C\c3ccc(OC)c(O)c3)S(=O)(=O)C2c2cccc([N+](=O)[O-])c2)cc1 (stereo not drawn)	i	i	i	i	i	nt
C[C@@H]1CN([C@H](C)CO)C(=O)c2cc(NC(=O)C3CC3)ccc2O[C@@H]1CN(C)Cc1ccc2c(c1)OCO2	16.6	i	nt	nt	nt	i
CN(C)c1cccc(C(=O)N/C=C/n2cnc3cc(C(F)(F)F)ccc32)c1	i	43	i	i	i	nt
O=C(Nc1ccccc1)/C(=C/c1ccc(O)cc1)NC(=O)c1ccco1	30	i	i	i	i	i
CO[C@@H]1CN(C)C(=O)c2ccc(NS(=O)(=O)c3cccc(F)c3)cc2OC[C@H](C)NC[C@@H]1C	i	i	nt	nt	nt	i
CNC(=O)CSc1nc2c([nH]c3ccccc32)c(=O)n1CCOC	i	44	i	i	i	nt
COc1cccc(S(=O)(=O)N(C)C[C@@H]2Oc3ncc(C#CCN(C)C)cc3C(=O)N([C@@H](C)CO)C[C@H]2C)c1	i	i	nt	nt	nt	i
COCC#Cc1cnc2c(c1)C(=O)N([C@H](C)CO)C[C@H](C)[C@H](CN(C)C(=O)c1ccc(F)cc1)O2	i	i	nt	nt	nt	i
Cc1noc(C)c1S(=O)(=O)Nc1ccc2c(c1)CC(=O)N([C@@H](C)CO)C[C@@H](C)[C@@H](CN(C)Cc1ccc3c(c1)OCO3)O2	i	i	nt	nt	nt	i
C[C@@H](NC(=O)C[C@H]1CC[C@H](NC(=O)C2CC2)[C@H](CO)O1)c1ccccc1	i	i	nt	nt	nt	i
O=c1[nH]c2ccccc2c(O)c1O	nt	i	i	i	i	32
CCOc1c2ccc(C(=O)NCc3cc(C(F)(F)F)cc(C(F)(F)F)c3)cc2nn1CCOC	nt	i	i	i	i	i
Cc1cccc(NC(=O)CNC(=O)COc2cc(F)ccc2[N+](=O)[O-])c1C	i	43	i	i	i	nt
C[C@H](CO)N1C[C@H](C)[C@H](CN(C)Cc2ccc(C(F)(F)F)cc2)Oc2ccc(NS(=O)(=O)c3ccc(F)cc3)cc2CC1=O	i	i	nt	nt	nt	i
O=C(N/N=C1\CCCc2oc(C(=O)O)cc21)c1ccccc1	i	43.2	i	i	i	i

Screening results: PubChem BioAssay, Broad Institute
